The values below come from PubChem BioAssay (NCI).

Compounds without any hit were thinned out: in the full panel of roughly 83,000, 20% have a hit.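 Assay: single dose, 48 h. Readout: percent growth (0 = no net growth; negative = cell death). Active: <10.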 Calls of active or inactive are those of the source.

For the experiment, the system named is ACHN renal. As to the kind of experiment: NCI-60 one-dose screen, 48 h (100 = growth as untreated, 0 = no growth, -100 = all killed). Conditions: 10 µM unless noted. As for the experimental part:
Growth inhibition of the ACHN human tumor cell line is measured as a screen for anti-cancer activity. Cells are grown in 96 well plates and exposed to the test compound for 48 hours. Compounds are tested at a single concentration, which is 10^-5 M for most compounds. The reported endpoint is percent growth (GI% or GIPRCNT), where numbers from 0 - 100% represent growth inhibition, and numbers from -100% - 0 represent cell death. For example, a value of 40 represents 60% growth inhibition. A value of 0 means no net growth occurred over the course of the experiment. A value of -40 indicates 40% of cells at the beginning of the experiment died by the end of the experiment. A value of -100 means all cells are dead at the end of the experiment.
NCI-60 Human Tumor Cell Lines Screen was performed using the standard one-dose NCI protocol, which is described in more detail at https://dtp.cancer.gov/discovery_development/nci-60/default.htm.
Compounds with GIPRCNT values below 10 were considered active. Activity score was based on GIPRCNT using the following formula: […]
Score is 0 for GIPRCNT values of 100 or above, 50 for GIPRCNT values of 0, and 100 for GIPRCNT values of -100.
Consider `COc1cc(NCCCN(CC(C)C)CC(C)C)c2ncccc2c1`, for which the growth was 80.7% (inactive).

Turning to `CN1CCN(CCCNc2nccc(-c3c(-c4ccc(F)c(O)c4)nc4sccn34)n2)S1(=O)=O`, the growth is 82.4% (inactive).

With `COc1ccc(-c2ncc(-c3ccccc3)[nH]2)cc1OC`, the growth was 111% (inactive).

Turning to `COc1ccc(C2CC(n3nnnc3-c3ccccc3)=NN2)cc1` (stereo not given), the growth is 42.1% (inactive).

As for `Clc1cc(Cl)cc(N2N=C(c3cccc(Nc4ccncc4)c3)CC2c2ccc3c(c2)OCO3)c1` (stereo not given), the growth is -27.5% (active).

As for `Clc1ccc(C2CC(c3cccc(Nc4ccncc4)c3)=NN2c2ccccc2)cc1` (stereo not given), the growth is 78.1% (inactive).

Consider `COc1ccncc1C#Cc1cncc(C(=O)Nc2ccc(CN3CCN(C)CC3)c(C(F)(F)F)c2)c1`, for which the growth was 13.2% (inactive).

Turning to `CC(C)CN(C(=O)c1ccc(Cl)cc1)c1c(N)n(CC(C)C)c(=O)[nH]c1=O`, the growth was 101% (inactive).

For `COc1cc2nnn3c4ncccc4c(N=O)c3c2cc1OC`, the growth is -2.46% (active).

Take `COC(=O)C1NC(=S)N(c2ccc(Cl)cc2)C1/C=C/c1ccccc1` (stereo not given): the growth is 96.3% (inactive).

Consider `CCCc1cc2c(cc1Br)OCO2`, for which the growth is 105% (inactive).

Turning to `COc1c(Cl)cc(Cl)c2ccc(C=C3C(=O)NC(=S)NC3=O)nc12`, the growth is 101% (inactive).

On to `Cn1ncc2c(Nc3ccccc3Cl)nc(Cl)nc21`, for which the growth was 95.6% (inactive).

In the case of `O=C1CCCCCCCCC(O)C(O)CCCC(c2cccs2)O1` (stereo not given), the growth was 94.8% (inactive).

With `O=C(Nc1cccc(Cl)c1)c1cc(Cl)ccc1O`, the growth was -0.748% (active).

As for `C=C1C(=O)O[C@H]2[C@H]1CC/C(COC(=O)CCCc1c[nH]c3ccccc13)=C\CC[C@@]1(C)O[C@@H]21`, the growth is 59.5% (inactive).

As to `CCCC/C(=N\N=C(N)N)c1ccc(F)cc1`, the growth was 43.6% (inactive).

With `O=S(=O)(O)c1cc(O)c2c(N=Nc3ccc(Nc4ccccc4)c4c(S(=O)(=O)O)cccc34)cc(S(=O)(=O)O)cc2c1`, the growth was 98.5% (inactive).

Consider `CCCCCCCCN1C(=O)/C(=c2\sc3n(c2=O)C2C(NN=3)N(CC)C(=O)N2CC)c2ccccc21` (stereo not given), for which the growth is 73.8% (inactive).

Take `CC(=O)OCCCCCNc1ccccc1`: the growth is 101% (inactive).

As for `C=C1C(=O)O[C@H]2[C@H]1CC/C(COC(=O)/C=C/c1c[nH]c3ccccc13)=C\CC[C@@]1(C)O[C@@H]21`, the growth was -100% (active).

Consider `CCOC(=O)N1CCc2c(sc3nc4nc[nH]n4c(=O)c23)C1`, for which the growth was 103% (inactive).

As to `COc1ccc(/C(=C\c2ccccc2)C(=O)O)cc1OC`, the growth is 94.8% (inactive).

In the case of `O=CNc1cc(Cl)cc(Cl)c1`, the growth was 101% (inactive).

On to `Clc1ccc2c(c1)c(-c1ccccc1)nc1nncn12`, for which the growth is 117% (inactive).

For the molecule `O=C(O)CCCCCCCCCCCCCCC(=O)O`, the growth is 107% (inactive).

Consider `CCOC(=O)c1c(O)cc(-c2ccccc2)cc1-c1sc(N(C)Cc2ccccc2)nc1Cl`, for which the growth was 97.2% (inactive).

For `CCN(CC)S(=O)(=O)c1cccc([N+](=O)[O-])c1`, the growth was 109% (inactive).

For `CCNC(=O)c1[nH]cc(-c2ccc(OC)cc2)c1-c1cc(OC)c(OC)c(OC)c1`, the growth is 35.8% (inactive).

For the molecule `Nc1ncc(C#Cc2cncc(NC(=O)c3cccc(C(F)(F)F)c3)c2)c2cccnc12`, the growth was 55.1% (inactive).

For the molecule `CN1CCN(Cc2ccc(NC(=O)c3cncc(C#Cc4cnccc4C(F)(F)F)c3)cc2C(F)(F)F)CC1`, the growth is 75.8% (inactive).

As for `COc1ccc(C2CC(c3cccc(Nc4ccncc4)c3)=NN2c2ccccc2)cc1` (stereo not given), the growth is 69.2% (inactive).

For the molecule `COc1cc2c(cc1[N+](=O)[O-])-c1ccc([N+](=O)[O-])cc1/C2=N\O`, the growth is 72.5% (inactive).

For the molecule `COc1cc(/C=N/NC(=O)c2ccccc2Nc2cccc(C(F)(F)F)c2)ccc1O`, the growth was 103% (inactive).

Consider `CN1CCN(c2ccc3nc(-c4cc(C(C)(C)C)c(O)c(C(C)(C)C)c4)[nH]c3c2)CC1`, for which the growth is 87.3% (inactive).

For `O=C(CN1CCOCC1)Nc1ccc2ncnc(Nc3ccc(Oc4cccc(F)c4)c(Cl)c3)c2c1`, the growth was 24.1% (inactive).

Consider `O=C(Nc1nc2ccc(S(=O)(=O)Nc3ccc(C4(C(F)(F)F)CC4)cc3)cc2[nH]1)c1cnccn1`, for which the growth was 43.5% (inactive).

Regarding `COc1ccc(-c2nc(SC)nc(N3CCOCC3)c2C#N)cc1`, the growth was 94.3% (inactive).

Regarding `C=C(C)[C@@H]1CC[C@]2(C(=O)O)CC[C@]3(C)[C@H](CC[C@@H]4[C@@]5(C)C[C@@H](CC#Cc6ccc(Br)cc6)C(=O)C(C)(C)[C@@H]5CC[C@]43C)[C@@H]12`, the growth was 65% (inactive).

As for `COc1ccc(C(=O)/C=C/c2c(OC)cc(OC)cc2OC)c(OC)c1`, the growth is 26.9% (inactive).
